An excerpt weighted towards active compounds, which were near 1.6% of everything screened.
KCNQ2 inh: KCNQ2 (rat) channel inhibition; hit rate 1.1% among 310,000; CHO-K1 KCNQ2, FluxOR thallium flux, 20 min; hits give low values; B-score at 10 µM; O88943;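 active = fluorescence ratio B-score at most minus 3 library SDs, with starting brightness B-score within 2 library SDs, cut at about -5.5 in these data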
Target sequence (O88943 whole entry, looked up): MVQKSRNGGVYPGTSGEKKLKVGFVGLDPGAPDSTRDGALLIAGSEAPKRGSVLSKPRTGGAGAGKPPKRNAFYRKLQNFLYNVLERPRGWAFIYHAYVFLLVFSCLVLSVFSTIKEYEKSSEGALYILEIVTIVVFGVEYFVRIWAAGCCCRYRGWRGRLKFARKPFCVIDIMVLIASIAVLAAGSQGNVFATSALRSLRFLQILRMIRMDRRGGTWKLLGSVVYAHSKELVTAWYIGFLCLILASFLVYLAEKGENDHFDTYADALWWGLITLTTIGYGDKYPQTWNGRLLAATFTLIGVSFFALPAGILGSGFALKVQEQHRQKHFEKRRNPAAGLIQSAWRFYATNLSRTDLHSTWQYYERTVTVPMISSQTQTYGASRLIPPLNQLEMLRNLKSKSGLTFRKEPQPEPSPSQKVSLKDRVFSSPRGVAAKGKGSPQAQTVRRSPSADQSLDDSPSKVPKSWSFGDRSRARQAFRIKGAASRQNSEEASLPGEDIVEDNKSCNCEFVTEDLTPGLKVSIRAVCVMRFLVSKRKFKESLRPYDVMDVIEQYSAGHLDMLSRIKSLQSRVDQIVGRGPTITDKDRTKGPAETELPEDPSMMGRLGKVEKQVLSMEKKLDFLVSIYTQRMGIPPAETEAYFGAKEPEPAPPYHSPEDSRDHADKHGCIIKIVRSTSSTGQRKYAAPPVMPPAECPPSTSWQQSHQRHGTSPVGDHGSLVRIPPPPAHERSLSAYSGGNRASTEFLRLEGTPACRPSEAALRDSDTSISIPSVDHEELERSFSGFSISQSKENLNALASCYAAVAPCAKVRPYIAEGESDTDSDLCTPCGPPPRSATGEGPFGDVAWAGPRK
KCNQ2 pot: potentiators of rat KCNQ2 potassium channel; CHO-K1 KCNQ2, FluxOR thallium flux fluorescence; hits give high values; hit rate 0.54% among 310,000; B-score at 10 µM; AID 2239; O88943;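 active = fluorescence ratio B-score at least 3 SD of library B-scores, with initial fluorescence B-score within 3 of them, cut at about 5.3 in these data; same plate scores as AID 2156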;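 also: B-score of peak minus minimum over baseline fluorescence ratio after K+ and Tl+ stimulus; positive B-score means potentiation of KCNQ2 with more thallium influx and brighter signal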
Kir21 conf inh: confirmation of mouse Kir2.1 potassium channel inhibitors. shares compounds with KCNQ2 pot. Kir2.1-expressing cells, FluxOR thallium flux fluorescence; hits give low values. Tl flux remaining, % of negative control (hits give low values), % at 10 µM. hit rate 41% among 2,300. AID 2032;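 active = Primary-screen hit whose thallium flux fell at least 3 control SD below untreated wells in both duplicates, with normal baseline fluorescence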;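 also: 0% = blank wells without stimulus and 100% = stimulated no-compound controls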
HEK293 ctr: counter-screen for Kir2.1 inhibitors: effect in parental HEK293 cells. hit rate 19% among 2,300. FluxOR signal as % of negative control (100 = no effect), % at 10 µM. FluxOR thallium flux fluorescence; 0% = unstimulated blank wells. shares compounds with KCNQ2 pot. AID 2105;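 active = dye signal at least 3 control SD above or below untreated wells in both duplicates, raw fluorescence within 3, either direction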;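 also: percent is based on the flux ratio of peak minus minimum fluorescence over baseline F0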
CHO-K1 Tl ctr: alters thallium flux in parental CHO-K1 cells, KCNQ2 counter-screen. activity increase over 3SD of controls, % at 10 µM. FluxOR thallium flux fluorescence; zero = vehicle mean+3SD, 100% = vehicle-minus-blank window. shares compounds with KCNQ2 pot. AID 2282. hit rate 43% among 1,200;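 active = signal rise of at least 3 SD above the untreated control mean, in both duplicate wells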;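 also: counter screen of KCNQ2 potentiator hits so any rise reflects channel-independent effects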
KCNQ1 pot spec: selectivity of KCNQ2 potentiators: effect on human KCNQ1 | shares compounds with KCNQ2 pot | CHO KCNQ1 stable, FluxOR thallium flux fluorescence; beyond 3SD, as % of vehicle-control signal | hit rate 28% among 1,200 | AID 2283 | activation over 3SD threshold, % at 10 µM;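 active = fluorescence ratio rise of at least 3 SD of vehicle wells above their mean, in both replicate wells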;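 also: 0% = vehicle mean plus 3 SD and 100% = vehicle minus unstimulated blank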
KCNQ2 pot confirm: rat KCNQ2 channel potentiator confirmation; shares compounds with KCNQ2 pot; CHO-KCNQ2 cells, FluxOR thallium flux fluorescence; potentiation, less the hit threshold, % at 10 µM; hit rate 68% among 1,200;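 active = fluorescence ratio rising 3 SD or more over the vehicle control mean in both replicates, plus primary screen hit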;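 also: peak minus minimum thallium fluorescence divided by baseline after K/Tl stimulus; 0% = vehicle mean plus 3 SD and 100% = vehicle minus unstimulated blank difference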
Kir21 spec: tests whether KCNQ2 potentiators also affect mouse Kir2.1. shares compounds with KCNQ2 pot. HEK293 Kir2.1, FluxOR thallium flux fluorescence. activity over 3SD threshold, % at 10 µM. hit rate 2% among 1,200. AID 2345;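 active = fluorescence ratio rise of at least 3 SD above the vehicle-control mean, seen in both replicates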;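 also: 0% = vehicle mean plus 3 SD and 100% = vehicle minus no-stimulus blank window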
KCNQ2 W236L pot: potentiates the retigabine-insensitive rat KCNQ2 W236L mutant channel; shares compounds with KCNQ2 pot; CHO KCNQ2-W236L, automated patch clamp current; current increase over 3SD of negative controls (%), hits give high values, % at 25 µM; hit rate 10% among 940;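 active = current increase at least 3 SD of the untreated controls above them in both duplicate recordings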
Numbers without * were called inactive; i = inactive; / = no result shown.

SMILES | KCNQ2 inh | KCNQ2 pot | Kir21 conf inh | HEK293 ctr | others
CC(C)Oc1cccc(C(=O)NC(=S)NCc2cccnc2)c1 | i | 0.74 | / | /
COc1ccc2ccccc2c1CNCc1ccc(C)cc1 | i | / | 22%* | i
OC1(c2ccc3c(c2)OCO3)CCN(Cc2ccc(F)cc2)CC1 | i | 0.26 | / | /
CC(=O)Nc1ccc(S(=O)(=O)N(C)CC(=O)OC(C)C(=O)NC2CCCCC2)cc1 (configuration not stated) | i | 0.84 | / | /
Cc1onc(-c2c(Cl)cccc2Cl)c1C(=O)NN1CCCCCC1 | i | / | / | /
Cc1c(NC(=S)NC(NC(=O)C(C)C)C(Cl)(Cl)Cl)c(=O)n(-c2ccccc2)n1C (configuration not stated) | i | 0.17 | / | /
O=C(CNc1cccc(S(=O)(=O)N2CCCC2)c1)Nc1ccc(F)c(F)c1 | i | 0.02 | / | /
N#Cc1c(OCC(=O)c2ccccc2)nc2c(c1-c1ccco1)CCc1ccccc1-2 | i | 20* | i | 145%* | CHO-K1 Tl ctr=2.2*;KCNQ1 pot spec=-3;KCNQ2 pot confirm=42*;Kir21 spec=-37;KCNQ2 W236L pot=i
Cc1ccc(C)c(OCC(=O)Nc2cc(NC(=O)COc3cc(C)ccc3C)cc(C(=O)O)c2)c1 | i | 1 | / | /
COc1ccc(C2(C(=O)NCc3ccccc3Cl)CCOCC2)cc1OC | i | 0.8 | / | /
Cc1ccc(Cn2c(=N)n(CC(O)COc3ccccc3)c3ccccc32)cc1 (configuration not stated) | i | / | 32%* | i
CC(O)CNc1nc2sc3c(c2c(=O)n1Cc1ccco1)CCCCC3 (configuration not stated) | i | 1 | / | /
O=C(NNC1=C(C(=O)C(F)(F)F)CCC1)c1ccccc1Cl | i | 19* | i | i | CHO-K1 Tl ctr=-8;KCNQ1 pot spec=-20;KCNQ2 pot confirm=74*;Kir21 spec=-28;KCNQ2 W236L pot=i
Cc1ccc(C(=O)CSC2=C(C#N)C(c3ccco3)C3=C(CC(C)(C)CC3=O)N2)cc1 (configuration not stated) | i | 0.27 | / | /
CNC(=O)N(O)C1N(/N=C/c2ccc(SC)cc2)C(=S)SC1(C)C (configuration not stated) | i | / | / | /
O=C(NCCC(=O)N1CCN(C(=O)c2ccco2)CC1)c1ccc(Br)cc1 | i | / | / | /
Cc1cccc(N2CCN(C(=O)CNC(=O)c3cccc([N+](=O)[O-])c3)CC2)c1C | i | / | i | i
CC(C)CN(C)C(=O)CCc1nnc(Cc2ccc(-c3ccccc3)cc2)o1 | i | / | / | /
O=C(c1cccc(Br)c1)N1CCN(S(=O)(=O)N2CCCCC2)CC1 | i | 0.53 | / | /
Cc1ccc(C(=O)NC(=S)N(C)Cc2ccccc2)cc1 | i | 3.1 | / | /
CCCCCCCC[n+]1c(C)n(-c2ccccc2)c2ccc(NC(C)=O)cc21 | i | / | / | /
NC1=NC(=O)/C(=C/c2ccccc2OS(=O)(=O)c2ccc3ccccc3c2)S1 | i | 1.2 | / | /
COc1ccc2oc(C(=O)OCC(=O)N(C)CC(=O)Nc3ccc(C)cc3)c(C)c2c1 | i | 7.4* | i | i | CHO-K1 Tl ctr=32*;KCNQ1 pot spec=-11;KCNQ2 pot confirm=-5;Kir21 spec=-33
CCC(C(=O)Nc1cccnc1Cl)c1ccccc1 (configuration not stated) | i | 0.2 | / | /
Oc1c(Cl)cc(Cl)c2cccnc12 | i | 7.8* | i | 176%* | CHO-K1 Tl ctr=-12;KCNQ1 pot spec=-15;KCNQ2 pot confirm=11*;Kir21 spec=-12;KCNQ2 W236L pot=i
SMILES | KCNQ2 inh | KCNQ2 pot | Kir21 conf inh | HEK293 ctr | others
CCC(=O)N(CCC(Cc1ccccc1)c1ccc2c(c1)OCO2)Cc1ccccc1F (configuration not stated) | i | / | / | /
Cc1cc(OC(C)C(=O)NNC(=O)Nc2ccc(F)cc2F)cc(C)c1Cl (configuration not stated) | i | 7.5* | i | i | CHO-K1 Tl ctr=-4;KCNQ1 pot spec=-11;KCNQ2 pot confirm=-3;Kir21 spec=-29;KCNQ2 W236L pot=i
OC1(c2ccc(Br)cc2)CCN(Cc2cccc(Br)c2)CC1 | i | / | 20%* | i
NC(=S)NN=C1c2ccccc2-c2ccccc21 | i | / | / | /
C[C@@H]1CC=C[C@H]2[C@H]1C(=O)N(Cc1ccccc1)[C@H]2c1ccc2ccccc2c1 | i | / | / | /
CCN(c1ccccc1)S(=O)(=O)c1ccc2ccccc2c1 | i | / | / | /
COc1ccc2oc(C(=O)OCC(=O)c3ccc4c(c3)OCCO4)c(C)c2c1 | i | / | / | /
CC(=O)Nc1ccc(C(=O)N/N=C/c2cc(Br)cc(Br)c2O)cc1 | i | / | / | /
Cc1nc(N2CCOCC2)c2cc(-c3ccccc3)sc2n1 | i | / | / | /
O=C(NC(=S)Nc1ccc(C(F)(F)F)cc1)c1csnn1 | i | 21* | i | 398%* | CHO-K1 Tl ctr=2.2*;KCNQ1 pot spec=-26;KCNQ2 pot confirm=69*;Kir21 spec=-23;KCNQ2 W236L pot=i
CC(NC(=O)C1CCCC1)c1ccc(Br)cc1 (configuration not stated) | i | 7.1* | i | i | CHO-K1 Tl ctr=-21;KCNQ1 pot spec=28*;KCNQ2 pot confirm=9.0*;Kir21 spec=-28;KCNQ2 W236L pot=i
O=C(CN1CCCC(O)C1)N1c2ccccc2Sc2ccc(C(F)(F)F)cc21 (configuration not stated) | i | / | / | /
Cc1ccccc1OC(C)C(=O)Nc1cccnc1 (configuration not stated) | i | 0.07 | / | /
C=C[C@@]1(C)CC(=O)[C@]2(O)[C@@]3(C)[C@@H](O)CCC(C)(C)[C@@H]3[C@H](O)[C@H](OC(C)=O)[C@@]2(C)O1 | i | 8.9* | i | i | CHO-K1 Tl ctr=-13;KCNQ1 pot spec=-26;KCNQ2 pot confirm=7.1*;Kir21 spec=-37;KCNQ2 W236L pot=2.3%*
CCCn1c(SCC(=O)NNC(=O)c2ccc(OC)cc2)nnc1C(C)C | i | / | / | /
Cc1ccc(C(C)NC(=O)C2CCCC2)cc1C (configuration not stated) | i | 17* | i | i | CHO-K1 Tl ctr=-1;KCNQ1 pot spec=-68;KCNQ2 pot confirm=55*;Kir21 spec=-36;KCNQ2 W236L pot=i
N#Cc1ccc(C(=O)Nn2cnnc2)cc1 | i | / | / | /
C/C(=C\C(=O)c1ccc(Br)cc1)Nc1ccc(Cl)cc1 | i | / | / | /
Cc1cccc(C)c1OCC(O)CN1CCC(CN2C(=O)c3cccc4cccc(c34)C2=O)CC1 (configuration not stated) | i | 5.7* | i | i | CHO-K1 Tl ctr=50*;KCNQ1 pot spec=-16;KCNQ2 pot confirm=-22;Kir21 spec=-27
O=C1CC(N2CCN(Cc3ccc(Cl)cc3)CC2)C(=O)N1CCc1ccccc1 (configuration not stated) | i | 5.8* | i | i | CHO-K1 Tl ctr=-9;KCNQ1 pot spec=-22;KCNQ2 pot confirm=22*;Kir21 spec=-53;KCNQ2 W236L pot=i
Cc1cccc(/C=N/n2c(COc3ccccc3)n[nH]c2=S)c1 | i | 6* | i | 158%* | CHO-K1 Tl ctr=-8;KCNQ1 pot spec=-14;KCNQ2 pot confirm=0.0*;Kir21 spec=-38;KCNQ2 W236L pot=i
CCc1nnc(NC(=O)CCC(=O)NCCc2ccccc2)s1 | i | 2.4 | / | /
Cc1ccc(S(=O)(=O)c2nc(-c3ccccc3Cl)oc2N(C)C)cc1 | i | / | / | /
O=C(N/C(=C\c1ccccc1)C(=O)N1CCOCC1)c1ccccc1Cl | i | / | / | /
C/C(CC(=O)Nc1ccccc1F)=N\NC(=O)Cc1ccc(Cl)cc1 | i | / | / | /
O=c1c(O)c(-c2cccs2)oc2ccccc12 | i | 13* | i | i | CHO-K1 Tl ctr=9.6*;KCNQ1 pot spec=-33;KCNQ2 pot confirm=66*;Kir21 spec=-36;KCNQ2 W236L pot=i
Cc1cc(SCC(=O)OCC(=O)N2CCCC2=O)c(C)cc1Br | i | 1.1 | i | i
Cc1[nH]c2ccccc2c1C(=O)C(=O)N1CCCc2ccccc21 | i | / | / | /
Cc1c(Br)cc(C(=O)OC2CCN(C)CC2)c(C)c1C | i | 0.45 | 25%* | i
